KDM5B inh = blocks human KDM5B histone demethylase activity. Q9UGL1. KDM5B demethylase, FDH-coupled NADH fluorescence (FDH is formaldehyde dehydrogenase). Potency, µM (top dose mostly 57.7 µM), actives largely listed as inhibitors. 220,000 tested, 2.6% active; active = well fitted inhibition curve with a large enough effect; note: nearly all actives have a fitted effect of over 70% in size
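qHTS format, multiple compound concentrations. Buffer 50 mM HEPES pH 7.5/0.01% Tween-20; 200 nM KDM5BΔAP final; 10 min compound preincubation; substrate-mix levels 12.5 µM peptide, 25 µM α-KG, 0.25 mM NAD⁺; 30 min RT; ΔRFU.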
Of the large screens only hits and unclear results are named; the others gave an inactive call. This is one part of a sample in which hits are shown more often than they occur.

Cc1ccc(C(C)C)c(OCC(=O)Nc2ccc3c(c2)nc(CN2CCCC2)n3C)c1	none
COc1cc(NC(=O)CSc2ncc3c(n2)-c2ccc(Cl)cc2N(Cc2ccccc2)S3(=O)=O)cc(OC)c1	none
CC(C)CNc1ccc2c(n1)C(C)(C(=O)NCc1ccco1)CN(Cc1ccccc1)C2 (stereo not given)	none
O=C1COc2ccc(-c3ccncc3)nc2CN1Cc1ccc(C(F)(F)F)cc1	KDM5B inh 39.8µM
CC1(NC(=O)Nc2ccccc2)CCS(=O)(=O)C1 (stereo not given)	none
Cc1ccccc1C(=O)N1CC[C@](O)(c2ccccc2)[C@H](N(C)C)C1	none
CCCCNC(=O)c1ccc(Cl)c(Cl)c1	none
COCCOc1ccc(-c2nc(C)ccc2OC)cc1	KDM5B inh 25.1µM
CN(C)CCCOCC1(C)COc2ccc(C(=O)Nc3cccc(Cl)c3)cc2N1 (stereo not given)	KDM5B inh 32µM
CCn1ncc(C(=O)N[C@@H]2CN(Cc3ccccc3)C[C@H]2CN(C)C)c1C	none
Cn1nc2n(c1=O)CCC(NC(=O)CCS(=O)(=O)c1ccccc1)CC2 (stereo not given)	none
Cc1cccc2[nH]c(COCC(=O)N3CCc4c(nc[nH]c4=O)C3)nc12	none
COc1cccc(S(=O)(=O)N2CCCC(Cn3c(C)nc4cccnc43)C2)c1 (stereo not given)	none
O=C(Nc1ccc2c(c1)OCO2)c1ccc(CO)cc1	none
CN1C[C@@H](NC(=O)c2ccc(F)cc2)C[C@H]1c1nc(-c2ccc(Cl)cc2)no1	none
CC1=C[C@@H](CN2CCOCC2)[C@H](C(C)C)C[C@H]1Cc1nnc(-c2ccccc2)o1	none
O=C(Nc1cc(F)cc(C(F)(F)F)c1)N1CCC(Cn2cccn2)CC1	none
C=CCn1c(SCCCCCCC)nc2c1c(=O)n(C)c(=O)n2C	none
Cc1ccc2c(c1)sc1nc(=O)n(-c3ccc(Cl)c(Cl)c3)c(=O)n12	none
COc1ccc(CN(C(=O)c2oc3ccc(F)cc3c2C)C2CCS(=O)(=O)C2)cc1 (stereo not given)	none
Cc1ccc(C(CCNCc2ccccc2)c2ccco2)cc1 (stereo not given)	none
COC(=O)C(NC(=O)N1CCCCCCn2c(nnc2-c2ccc(F)cc2)CC1)C(C)C (stereo not given)	none
CCNC(=O)C1CCCN(c2ncnc3onc(C)c23)C1 (stereo not given)	none
CN1CCN(c2ccc3ncc(Nc4ccc(Cl)c(C(F)(F)F)c4)n3n2)CC1	KDM5B inh 32µM
O=C1COc2ccc(-c3ccoc3)nc2CN1Cc1ccccc1	KDM5B inh 31.6µM
COc1cccc(C(=O)N2CCCC(Cc3nc(C4CCOCC4)no3)C2)c1 (stereo not given)	none
CSc1ccc(CNC(=O)c2cc3c(N(C)Cc4ccccc4)nc(C)cn3n2)cc1	KDM5B inh 25µM
CN(CC(=O)N1CCc2ccccc2C1)S(=O)(=O)c1ccc(Cl)cc1	none
COc1ccc(C(=O)OCc2nc(N)c3ccccc3n2)cc1	none
CCc1ccc(C(=O)N2C[C@@H](CO)[C@H](c3nc(C)no3)C2)cc1	none
CCN(Cc1ccccc1)C(=O)C1CCN(Cc2ccc(C(F)(F)F)cc2)CC1	none
COc1ccc(NC(=O)N2CCc3c(nc4cc(-c5ccccc5)[nH]n4c3=O)C2)c(C)c1	KDM5B inh 20µM
COc1ccccc1CC(=O)NC(C)C(=O)N1CCN(c2ccccn2)CC1 (stereo not given)	KDM5B inh 28µM
O=C(c1nccs1)c1cccnc1N1CCNCC(O)C1 (stereo not given)	KDM5B inh 10µM
COc1ccc(Cc2nc3ccc(C(=O)N(C)CC4COCCO4)cc3o2)cc1 (stereo not given)	none
O=C(NCc1cccc(F)c1)N1CCc2nc3cc(-c4ccccc4)[nH]n3c(=O)c2C1	KDM5B inh 13µM
O=c1c2nc(-c3cccc(O)c3)ccc2ncn1-c1ccccc1	none
Cc1noc(C)c1-c1cc(-c2ccc([S+](C)(=O)[O-])cc2)cn2cncc12	KDM5B inh 31.6µM
Cc1noc2c(NCCN(C)C)cc(-c3ccccn3)nc12	none
Nc1nc(CCC(=O)N2CCC3(CCCNC3=O)C2)cs1 (stereo not given)	none
CN1CCCC2(CCN(c3ccc(C#N)cn3)C2)C1=O (stereo not given)	none
CN(CCc1noc(C2CN(C(=O)CN3CCOCC3)C2)n1)S(C)(=O)=O	none
COCCNc1ncc(-c2cccc(C(C)=O)c2)c2c1OCC2	none
CC1(c2ccccc2)N(Cc2ccccc2)C(=O)OC12CCN(Cc1ccncc1)CC2 (stereo not given)	none
O=C(Cc1c[nH]c2ncc(-c3ccccc3)cc12)NCCc1ccccc1	none
COC(=O)CNC(=O)c1nc2sccn2c1Br	none
COCCOC1CCN(C(=O)Cc2c(C)noc2C)CC1	none
COc1cccc(NC(=O)c2ccc3c(c2)NC(C)(CNc2ccccc2)CO3)c1 (stereo not given)	KDM5B inh 13µM
O=C(C1CCCCC1)N(Cc1cccnc1)c1nc2c(F)cc(F)cc2s1	none
OCCC1CN(c2cc(C(F)(F)F)ccn2)CCN1CC1CCCCC1 (stereo not given)	KDM5B inh 22µM
COc1ccc(CN2CCc3oc(C)c(C(=O)NCc4cccnc4)c3C2)cc1	none
O=C(O)c1ccc2oc(=O)c(S(=O)(=O)c3ccc(F)cc3)cc2c1	none
NC(=O)C(Sc1ccc(C(F)(F)F)cn1)c1ccccc1 (stereo not given)	none
COc1ccc(C(=O)NCc2nc(-c3cccs3)no2)cc1	none
O=C1CN(C(=O)Cn2ccc3ccc(OCc4ccccc4)cc32)CCN1	none
O=C(NCc1ccc(CN2CCOCC2)cc1)c1cnn(-c2ccccc2)c1	none
OC1CN(Cc2ccc(-c3cnc4c(OCc5ccccc5)nccn34)cc2)C1	KDM5B inh 32µM
CCc1ccc(N2CC(c3noc(C4(c5ccc(OC)cc5)CC4)n3)CC2=O)cc1 (stereo not given)	none
Fc1cccc(Cc2noc(-c3nc(-c4ccccc4)no3)n2)c1	none
Cc1ccccc1OCC(O)CN1CCN(c2nccs2)CC1 (stereo not given)	none
COCC(=O)NC1CCN(c2nc3ncccc3o2)CC1	KDM5B inh 32µM
Cc1cccc2ncc(C(=O)N3CC[C@H](CO)[C@@H](O)C3)c(=O)n12	KDM5B inh 22µM
O=C(NCc1ccc(F)cc1)C1CCCN(c2ccc3nnc(C(F)(F)F)n3n2)C1 (stereo not given)	none
O=C(NCC1CCCO1)c1ccc(-c2nnc(-c3ccccc3)o2)cc1 (stereo not given)	none
CC(=O)N1CCN(C[C@@H]2C=C(C)[C@H](Cc3nnc(-c4cccnc4)o3)C[C@H]2C(C)C)CC1	none
NC(=O)c1cccnc1N1CCOC(CC(c2ccccc2)c2ccccc2)C1 (stereo not given)	none
COc1cc(C2c3c(-c4ccccc4O)n[nH]c3C(=O)N2Cc2ccncc2)cc(OC)c1OC (stereo not given)	none
CC(=O)N1CCC(C(=O)N[C@H]2CCN3C(=O)N(c4ccc(OC(F)(F)F)cc4)C(=O)[C@@H]3C2)CC1	none
CN1CCN(c2cc(=O)c3ccnc(N4CCN(c5ccccn5)CC4)c3o2)CC1	none
Cc1ccccc1N1CC(C(=O)Nc2ccccc2C(=O)N2CCN(c3ccccc3)CC2)CC1=O (stereo not given)	none
COc1cc(CNCCC(C)C)ccc1OCC(O)CN1CCSCC1 (stereo not given)	none
O=C(Cn1ccc2c(Cl)cccc21)Nc1nnc(C2CC2)s1	none
O=C(NCc1ccsc1)c1nc(-c2ccc(Cl)cc2)c2cnccn12	none

Source: PubChem BioAssay
